CR mimetic SO = yeast age-related superoxide inhibition as caloric restriction mimetic. superoxide response (% of plate mean), % at 10 µM. S. cerevisiae aged cells, superoxide DHE fluorescence; active compounds read low. actives 0.18% (n = 330,000);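 active = superoxide response under a set limit, about three screen SD below normal, cut at about 65% in these data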;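 also: yeast aged for seven days with compound at 30 °C before DHE staining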
hiPSC survival = enhancers of human iPSC single-cell survival | survival enhancement, % at 20 µM | hiPSC single-cell survival, ATPlite luminescence; 100% = ROCK inhibitor wells, 0% = DMSO | actives 0.044% (n = 360,000); in the data active = survival enhancement above about 18%;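 also: cells exposed to compounds for 16 hours before the ATP read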
CTSL1 counter = cathepsin L1 inhibition, PFM18AAP counter-screen; inhibition, % at 5.96 µM; recombinant F. hepatica cathepsin L1, Z-Leu-Arg-MCA fluorescence; AID 1906; actives 0.49% (n = 300,000);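 active = inhibition above the mean of all tested compounds plus 3 SD, set per screening campaign, cut at about 17% in these data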
V-ATPase pHluor = alters yeast V-ATPase proton transport; S. cerevisiae, pHLuorin cytosolic pH fluorescence; response, % at 10 µM; actives 0.37% (n = 350,000); AID 504577; in the data active = response mostly above about 7.3%, no sharp cut-off; inactive = mostly below about 5.4%; also: actives read high
VATPase regulator = regulators of yeast V-ATPase proton transport; actives 2% (n = 980); S. cerevisiae pHLuorin cytosolic pH; AID 602197; response, % at 10 µM; shares compounds with V-ATPase pHluor; in the data active = response above about 24%
Hits are given with their value; n = inactive; x = no result given. This is a sample that favours compounds with a hit; in the whole collection about 1% have one here.

SMILES	CR mimetic SO	hiPSC survival	CTSL1 counter	V-ATPase pHluor	VATPase regulator
CC(O)(CS(=O)(=O)Cc1ccccc1)c1ccccc1Cl (stereo not given)	n	n	n	6.9	n
CCOC(=O)c1cccc(C(=O)Nc2nc3ccc(OC)cc3s2)n1	n	n	n	n	x
COc1cccc(NC(=O)CSc2nnc(-c3cc(C)[nH]n3)n2N)c1	n	n	n	n	x
CN(C)C(=O)CN1CCN(c2nc3nonc3nc2N2CCCCC2)CC1	n	n	n	12.7	n
CCN(CC)S(=O)(=O)c1cc(NC(=O)C(C)N2CCN(Cc3ccc4c(c3)OCO4)CC2)ccc1C (stereo not given)	n	n	n	n	x
Cc1cnnc2c1-c1no[n+]([O-])c1CC2	n	n	n	14	n
O=C(O)CC(CNS(=O)(=O)c1ccccc1)c1ccccc1 (stereo not given)	n	n	n	7.1	n
Cc1ccccc1OCC(=O)NNC(=O)Cc1ccc(S(=O)(=O)N2CCOCC2)s1	n	n	n	17.7	n
CCOC(=O)N=Nc1c(O)n(CC)c2ccccc12	n	n	n	n	n
Cc1c(N=Cc2c(O)n(C3CCCCC3)c(=O)[nH]c2=O)c(=O)n(-c2ccccc2)n1C	n	n	n	19.3	n
Cc1cccc2sc(N(CCCN(C)C)C(=O)c3ccc(Cl)s3)nc12	n	n	n	11	n
COC(=O)N/N=C/c1cn(Cc2ccccc2F)c2ccccc12	n	n	n	10.0	n
CCOC(=O)N=Nc1c(O)n(Cc2ccccc2)c2ccccc12	n	n	n	n	n
N=C1/C(=C/c2cccn2Cc2ccc(F)cc2)C(=O)N=C2SC=CN12	n	n	n	11.1	n
CN(CC(=O)Nc1cc(S(=O)(=O)N2CCOCC2)ccc1Cl)C1CCS(=O)(=O)C1 (stereo not given)	n	n	n	7.6	n
O=C(O)c1ccc2c(c1)C(=O)N(c1ccc(Nc3ccccc3)cc1)C2=O	n	n	x	n	x
COc1ccc(C(c2c(C)[nH][nH]c2=O)c2c(C)[nH][nH]c2=O)cc1Br	n	n	n	n	x
CCOC(=O)CC(=O)Nc1ccccc1C(=O)O	n	n	n	n	x
CCN(CC)S(=O)(=O)c1ccc2c(c1)N(CC(=O)N1CCCC1)C(=O)CO2	n	n	n	n	x
Cc1ccc(NC2=CC(=O)C(=O)c3ccccc32)cc1	n	n	n	n	x
COc1cc(-c2nc(-c3cccc(C)c3)no2)cc(OC)c1OC	n	n	n	8.1	n
O=C1c2ccccc2C(=O)N1CC(O)Cn1nnc2ccccc21 (stereo not given)	n	n	n	n	x
CCOC(=O)c1ccc(NC(=O)c2nc[nH]c2C(=O)N(C)CCO)cc1	x	n	x	n	x
Cc1ccc(N/N=C2/CCCNC2=O)cc1	n	n	n	n	x
O=C(NC1CCN(c2ncccn2)CC1)c1ccccc1Cl	n	n	n	n	x
SMILES	CR mimetic SO	hiPSC survival	CTSL1 counter	V-ATPase pHluor	VATPase regulator
CCC1CCc2sc(C(=O)N3CCCN(C)CC3)cc2C1 (stereo not given)	n	n	n	n	x
O=[N+]([O-])c1ccc2nnn(O)c2c1	n	n	n	n	x
O=C(O)CCCNc1cc(N2CCN(C(=O)c3ccco3)CC2)c2noc3c2c1C(=O)c1ccccc1-3	n	n	n	n	x
CCOC(=O)NCc1ccc2[nH]c(C)cc2c1	n	n	n	10.8	n
CC(=O)NCCNS(=O)(=O)c1ccc(C)c([N+](=O)[O-])c1	n	n	n	10.2	n
Cc1ccccc1C(=O)NC(=S)NC1CCSC1=O (stereo not given)	n	n	n	n	x
Cc1ccsc1-c1nc(CN(C)C(C2CC2)C2CC2)c(C)o1	n	n	n	18.1	n
COc1ccc(-c2nc(-c3cccc(C)c3)no2)cc1OC	n	n	n	n	x
CCCc1cnc(Nc2nc(C(N)Cc3ccc(C(F)(F)F)cc3)cs2)nc1 (stereo not given)	x	n	x	x	x
COc1ccccc1NC(=O)c1c(Nc2ccccc2C)sc(C(=O)Nc2cccc(Cl)c2)c1N	n	n	n	12	n
CN(C)c1ccc(/C=C/C(=O)c2cccc(Br)c2)cc1	n	n	n	n	x
CC(=O)NCCc1nc2cc(NC(=O)c3cccc([N+](=O)[O-])c3)ccc2n1C	n	n	x	n	x
O=C(CCCC(=O)N1CCCC1)N1CCCC1	n	n	n	n	x
CCOC(=O)Cn1c(S(=O)(=O)Cc2ccccc2)nc2ccccc21	n	n	n	n	n
COc1cccc(/C(N)=N/OC(=O)Cc2ccccc2[N+](=O)[O-])c1	n	n	n	13.8	n
COc1ccc(OC)c(-c2csc(NC(=O)COC(=O)c3ccc(NC(=O)CC#N)cc3)n2)c1	n	n	x	n	x
O=C(CCCN1C(=O)/C(=C/c2ccccc2Cl)SC1=S)NNC(=O)c1ccccc1Cl	n	n	n	10.4	n
COc1ccc(-c2cc(CNc3nc(NC(C)C)nc4cc(-c5ccccc5)sc34)on2)cc1	x	n	x	x	x
CCCCN(C)c1c(C)nc2ccc(C(=O)N(CC)CCN(C)C)cn12	x	n	x	x	x
CCOC(=O)CCC(=O)Nc1ccccc1C(N)=O	n	n	n	7.7	n
O=C(Nc1ccc(C(F)(F)F)cc1)c1csc(-c2ccncc2)n1	n	n	n	n	x
O=C(Cn1ncc2c1-c1ccccc1OC2)Nc1ccc(S(=O)(=O)N2CCCCC2)cc1	n	n	n	12	n
CCOC(=O)c1c(C)[nH]c(C(=O)COC(=O)/C=C/c2ccc(OC(F)F)cc2)c1C	n	n	n	n	x
O=C1CC(=O)C(n2cncn2)C(c2ccc(Cl)cc2)C1 (stereo not given)	n	n	n	7.5	n
CCOC(=O)c1c(C)[nH]c(C)c1C(=O)COC(=O)/C=C/c1ccc(OC(F)F)cc1	n	n	n	10.2	n
SMILES	CR mimetic SO	hiPSC survival	CTSL1 counter	V-ATPase pHluor	VATPase regulator
O=C1C(C=NC2CC2)=C(O)c2ccccc21	n	n	n	9.8	n
CCOC(=O)Cn1c(=O)cnc2ccccc21	n	n	n	n	n
COc1ccccc1C(=O)Nc1nnc([C@H]2C[C@H](O)[C@@H](CO)O2)s1	x	n	x	x	x
COc1ccc(CCNC(=O)c2cn3ccc(C)cc3n2)cc1OC	n	n	n	n	x
O=C(CSc1nc(=O)[nH]c2c1CCCC2)Nc1ccc(F)cc1F	n	n	n	n	x
CC(=O)c1nnn(-c2cccc(C#N)c2)c1C	n	n	n	12.7	n
COc1cccc(C(N)=O)c1	n	n	n	11	n
COc1ccc(CN2CC(C(=O)NCCCN3CCCCCC3)CC2=O)cc1 (stereo not given)	n	n	n	n	x
C(=C/c1ccnc2nc(SC/C=C/c3ccccc3)nn12)/c1ccccc1	n	n	n	n	x
NC(=O)COC(=O)[C@H](Cc1c[nH]c2ccccc12)NC(=O)c1ccc(F)cc1	n	n	n	n	x
O=C(N/C(=C\c1ccc(Br)cc1)C(=O)N1CCOCC1)c1ccco1	n	n	n	14	n
Cc1ccc(Cl)cc1NC(=O)C1CC1c1ccccc1 (stereo not given)	n	n	n	n	x
